Screening data: PubChem BioAssay, National Center for Advancing Translational Sciences (NCATS)
Hits are enriched below; roughly 8.1% of the tested compounds scored in any of these assays.
ELG1 DNA repair = blocks ELG1-dependent DNA repair in HEK293T cells; hit rate 2.3% among 330,000; Potency, µM (highest dose often 46.1 µM), for inactives: top-dose activity change, negative = inhibition, hits mostly inhibitors; HEK293T ELG1-luciferase reporter, luminescence, 16 h; DNA damage induced by 5-fluorouridine; also: % is scaled to controls: 0 for no effect and ±100 for the full control effect; nearly all actives have a fitted effect of over 55% in size
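Quantitative HTS, concentration-response format. 2,000 cells/well co-treated with 5-fluorouridine and compound, 16 hr in 5% CO2 at 37 °C; ONE-Glo luminescence read after 30 min.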
KB-V1 cytotox = kills drug-selected multidrug resistant KB-V1 cells. KB-V1 MDR cells viability, CellTiter-Glo, 72 h. Potency, µM (doses to about 46.1 µM), hits mostly cytotoxic. hit rate 3.4% among 400,000. AID 1347076; also: % is scaled to controls: 0 for no effect and ±100 for the full control effect; nearly all actives have a fitted effect of over 60% in size
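KB-V1 cells (P-gp-expressing MDR subline of KB-3-1) in phenol-red-free DMEM with 10% FBS were exposed to library compounds over a concentration series for 72 h at 37 degrees C. Viability read by CellTiter-Glo luminescence; concentration-effect curves fitted after normalization.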
MCF10A rerep = induces DNA re-replication in MCF 10a normal breast cells | MCF 10A DNA re-replication, Hoechst nuclear intensity, 48 h | Potency, µM (doses to about 46.1 µM), for the others: at the top dose activity, positive = re-replication, actives largely listed as activators | hit rate 2.9% among 350,000; also: % of control where 0% means no effect; nearly all actives have a fitted effect of over 50% in size
SW480 rereplic = induces DNA re-replication in SW480 colon adenocarcinoma cells; Potency, µM (doses to about 46.1 µM), for the others: at the top dose re-replication activation, usual class: activators; SW480 DNA re-replication, Hoechst DNA content imaging, 48 h; hit rate 1.8% among 340,000; AID 624297; also: % of control where 0% means no effect; nearly all actives have a fitted effect of over 55% in size
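Hoechst fluorescence of nuclei (405 nm excitation, 500-530 nm emission) measured by plate-scanning imager after 48 hr compound exposure at 37 C; re-replication scored as increased number of nuclei with elevated intensity.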
KB-3-1 cytotox = KB-3-1 parental cell cytotoxicity | KB-3-1 viability, CellTiter-Glo ATP luminescence, 72 h | Potency, µM (series often up to 46.1 µM), usual class: cytotoxic | hit rate 1.4% among 400,000 | AID 1347075; also: % is scaled to controls: 0 for no effect and ±100 for the full control effect; nearly all actives have a fitted effect of over 60% in size
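Here the drug-naive KB-3-1 line serves as comparator for MDR sub-line selectivity; cells received compound titrations, 72 h at 37 °C, then CellTiter-Glo readout.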
An asterisk follows results filed as active; i = inactive; u = inconclusive; x = not tested or not shown. Calls follow the shape of the dose curve; as a rule, active = well fitted curve in the direction sought with a large enough effect; inconclusive = small, poorly fitted or top-dose-only effect, or another doubt; inactive = no such curve, though single readings can be large; an effect the other way counts as inactive or inconclusive. Potency is read from the fitted curve at half-maximal effect.

SMILES	ELG1 DNA repair	KB-V1 cytotox	MCF10A rerep	SW480 rereplic	KB-3-1 cytotox
Cc1nc(N2CCC(C)CC2)c2c(C)c(C(=O)Nc3ccc4c(c3)OCCO4)sc2n1	10µM*	i	5%	-5%	i
O=C(O)c1ccc(O)c2ncccc12	x	i	x	x	i
O=C(N/N=C/c1ccccn1)c1cccc([N+](=O)[O-])c1	u	i	16%	u	i
CCCCCCCCCCCCCC(=O)OCC(COP(=O)([O-])OCC[N+](C)(C)C)OC(=O)CCCCCCCCCCCCC (configuration not stated)	x	x	1%	-1%	x
O=[N+]([O-])/C=C\c1ccc(N2CCOCC2)cc1	x	u	16%	15µM*	u
Cc1ccc(NS(=O)(=O)c2ccc3c(c2)CCC(=O)N3)cc1Cl	x	i	x	x	i
CCn1c(SCC(=O)Nc2cc3oc4ccccc4c3cc2OC)nnc1-c1cccs1	18µM*	u	25%	7%	u
Cc1ccc2c(n1)sc1c(-c3ccc(Br)cc3)c(C#N)c(N)nc12	-10%	i	u	2.3µM*	i
O=c1[nH]c2ccccc2nc1-c1c[nH]c2ccccc12	u	i	25%	0.73µM*	i
COc1cc(N(C)C)c(OC)cc1/C=C1\Cc2ccccc2C1=O	x	i	x	x	i
S=C1CC2CCCC(C2)N1 (configuration not stated)	x	i	-1%	2%	i
Cc1cc(C)c(C)c(S(=O)(=O)N(C)CCc2ccccn2)c1C	-4%	i	8%	-2%	i
COC(=O)[C@@]12C[C@@H](CC(=O)N3CCCC3)C(=O)N(Cc3cccc4ccccc34)C1=CCC(C)(C)C2	x	13µM*	x	x	u
COc1cc([N+](=O)[O-])ccc1NC(=O)N1CCN(c2cc(-c3noc(C)n3)ccc2C)CC1	x	u	x	x	i
